Experimental data: PubChem BioAssay (NCI)
About 79,000 compounds went through this panel and 15% of them were active in at least one assay; those are over-represented in the sample as a whole. Values without a mark were called inactive. Calls of active or inactive are those of the source. Cut-off read from the data, not from the text of the source: active = growth inhibition above about 70%; inactive = the rest.

Assays:
[1] = NCI Yeast Anticancer Drug Screen. Data for the rad50 strain (AID 155);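 note: 0% = growth of vehicle-only cultures of the same strain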; settings: S. cerevisiae rad50 strain growth inhibition, hits give high values
How it was run: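 Genetically altered yeast (DNA repair pathway); compound treatment; growth inhibition vs vehicle ctrl.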

[2] = NCI Yeast Anticancer Drug Screen. Data for the mec2-1 strain (AID 157); settings: S. cerevisiae mec2-1 strain, hits give high values
How it was run: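 Yeast mec2-1 mutant treated with compound. Readout: growth inhibition vs vehicle controls.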

[3] = NCI Yeast Anticancer Drug Screen. Data for the sgs1 mgt1 strain (AID 161);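 note: 0% = growth of cultures given vehicle only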; settings: S. cerevisiae sgs1 mgt1 strain, hits give high values
How it was run: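 Read-out: growth inhibition vs vehicle controls. Cells: mutant yeast strain deficient in DNA damage repair.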

[4] = NCI Yeast Anticancer Drug Screen. Data for the cln2 rad14 strain (AID 165);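 note: 0% = growth equal to vehicle treated cultures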; settings: S. cerevisiae cln2 rad14 strain, hits give high values
How it was run: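 cln2 rad14 yeast strain; compound exposure; growth inhibition read vs vehicle controls.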

[5] = NCI Yeast Anticancer Drug Screen. Data for the bub3 strain (AID 167); settings: S. cerevisiae bub3 mutant strain, hits give high values
How it was run: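 Yeast carrying a defined mutation is treated with each compound, and growth is compared with that of vehicle-exposed cells to give inhibition.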

[6] = NCI Yeast Anticancer Drug Screen. Data for the mlh1 rad18 strain (AID 175); settings: S. cerevisiae mlh1 rad18 strain growth inhibition, hits give high values
How it was run: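 Yeast w/ defined DNA-repair lesions; compound exposure; growth vs vehicle controls → % inhibition.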

[7] = at 5.0 µM (retest, dose inferred, filed as 0.5)
[8] = at 50.0 µM (retest, dose inferred, filed as 5.0)

SMILES | growth inhibition [1, 7] | growth inhibition [1, 8] | growth inhibition ([1]; at 50.0 µM) | growth inhibition [2, 7] | growth inhibition [2, 8] | growth inhibition ([2]; at 50.0 µM) | growth inhibition [3, 7] | growth inhibition [3, 8] | growth inhibition ([3]; at 50.0 µM) | growth inhibition [4, 7] | growth inhibition [4, 8] | growth inhibition ([4]; at 50.0 µM) | growth inhibition [5, 7] | growth inhibition [5, 8] | growth inhibition ([5]; at 50.0 µM) | growth inhibition [6, 7] | growth inhibition [6, 8] | growth inhibition ([6]; at 50.0 µM)
O=C(OC1CC2CC1C1CC=CC21)c1ccccc1 (configuration not stated) | -3% | -3% | -5.55% | -6% | 2% | 10.9% | -8% | 1% | -3.8% | -5% | -24% | -4.4% | 46% | 68% | 21.9% | -5% | -3% | -3.95%
[N-]=[N+]=Nc1c([N+](=O)[O-])c(=O)n(-c2ccccc2)c2ccccc12 | -8% | 34% | 65.1% | -3% | 54% | 67.3% | 0% | 32% | 70% (active) | 27% | 21% | 46.9% | -21% | 62% | 61% | 4% | 57% | 68.2%
CCOc1ccc(/C=C2\NC(=S)N(/C=C3\C(=O)Oc4ccccc4C3=O)C2=O)cc1 | 77% (active) | 91% (active) | -16.1% | 6% | 71% (active) | -28.6% | -30% | 58% | 0.45% | -14% | 70% (active) | -39.2% | -31% | 76% (active) | -23.9% | 11% | 94% (active) | -8.6%
Oc1cc2c(cc1C(c1ccc(F)cc1)N1CCCCC1)OCO2 (configuration not stated) | -1% | 76% (active) | 63% | -5% | 73% (active) | 64.4% | 6% | 77% (active) | 85.5% (active) | -4% | 39% | 54.9% | -8% | 54% | 84.4% (active) | -1% | 88% (active) | 59.3%
O=C1CSC(=S)N1Cc1ccccc1Cl | 15% | 93% (active) | 98.9% (active) | 6% | 97% (active) | 96.2% (active) | 11% | 98% (active) | 97.9% (active) | 2% | 81% (active) | 97.3% (active) | -1% | 94% (active) | 95.2% (active) | 11% | 98% (active) | 99% (active)
CCOC(=O)C1=C(c2ccccc2)N(C)c2ccccc2S1 | 4% | 55% | 75.9% (active) | 4% | 92% (active) | 80.7% (active) | 5% | 64% | 76.2% (active) | -1% | -7% | -0.8% | 2% | 78% (active) | 87% (active) | 1% | 62% | 67.2%
CCOC(=O)C(Cc1cn(S(=O)(=O)c2ccccc2)c2ccccc12)(NC(C)=O)C(=O)OCC | -2% | 17% | 61.8% | -11% | 14% | 17.3% | 8% | 30% | 70% (active) | 15% | 33% | -3.35% | -9% | 21% | 67.7% | 5% | 35% | 75.5% (active)
CCOC(=O)CNC(=O)CNC(=O)CNC(c1ccccc1)(c1ccccc1)c1ccccc1 | -8% | 56% | 66.5% | 41% | 69% | 60.3% | -13% | 81% (active) | 55.1% | -10% | 26% | 68.8% | -1% | 61% | 38.4% | 15% | 83% (active) | 63.7%
OCC(O)C(O)C(O)C(/C=N/Nc1ccccc1)=N\Nc1ccccc1 (configuration not stated) | 4% | -3% | 51.4% | -1% | -1% | 4.95% | 20% | 16% | 70.7% (active) | -41% | 4% | -0.65% | 1% | -89% | 4.3% | 16% | 4% | 30.4%
